{"source": "PubChem BioAssay", "key": {"[1]": {"test_system": "Neuropilin-2 / VEGF-C interaction (human)", "assay": "small molecules blocking Neuropilin-2/VEGF-C interaction – biochemical, microplate binding format, z-score (AID 743281)", "conditions": "microplate NRP2/VEGF-C binding assay; stronger effect = lower value"}, "[2]": {"assay": "modulation of C. elegans fzo-1 (AID 1259413);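 on all read-outs here: fzo-1 mutant C. elegans worms in liquid wells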", "conditions": "C. elegans fzo-1 modulator screen, mean read-out; stronger effect = higher value"}, "[3]": {"assay": "P. berghei load reduction in hepatocytes – cell-based, HepG2, luciferase luminescence, HepG2 viability, primary screen (AID 624349; in the data active means parasite load remaining mostly below about 12%, no sharp cut-off; inactive means mostly above about 10%;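 on all read-outs here: 100% = mean of DMSO negative control wells on the same plate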)", "conditions": "P. berghei liver stage in HepG2, luciferase luminescence, concentration not given here; parasite load remaining: stronger effect = lower value; viability: measured here: HepG2 viability without parasites"}, "[4]": {"assay": "signal quenchers or enhancers, Cy5 substrate/SSB – biochemical, NIH Clinical Collection, E. coli SSB, artefact control for HCV NS3 helicase inhibitor project (AID 743268)", "conditions": "Cy5-oligo bound E. coli SSB, fluorescence interference"}, "[5]": {"test_system": "Hepatitis C virus NS3 helicase", "assay": "blockers of NS3h binding to DNA – biochemical, fluorescence polarization, NIH Clinical Collection, primary screen (AID 743270)", "conditions": "NS3 helicase binding to Cy5-dT15 DNA, stronger effect = higher value, concentration not given here"}, "[6]": {"target": "Single-stranded DNA-binding protein (Escherichia coli (strain K12)) (UniProt P0AGE0)", "assay": "SSB-ssDNA binding inhibitors – biochemical, fluorescence polarization, NIH Clinical Collection, counter-screen for HCV NS3 helicase inhibitor project (AID 743271; in the data active means inhibition above about 28%)", "conditions": "E. coli SSB-DNA binding, stronger effect = higher value, concentration not given here"}, "[7]": {"assay": "compounds distorting NS3 helicase fluorescence signal – biochemical, NIH Clinical Collection, artefact control for HCV NS3 helicase inhibitor project (AID 743272)", "conditions": "fluorescence interference counterscreen, HCV NS3 helicase assay; stronger effect = lower value"}, "[8]": {"assay": "EMT-state selective cytotoxicity in co-culture – imaging, PC-3E GFP, TEM4-18 mCherry, primary screen (AID 1345086;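 active means compounds killing one labelled cell type while sparing the other, by normalised counts and ratio limits, not self-fluorescent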;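 on all read-outs here: cells exposed to compound for 72 h before imaging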;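 on red/green cell ratio (normalised): normalised mesenchymal count divided by normalised epithelial count so high means epithelial killing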)", "conditions": "PC-3E GFP / TEM4-18 mCherry co-culture, imaging cell counts, at 1 µM; for red/green cell ratio (normalised): actives lie on both sides, counts scaled to control wells, 1 = unselective"}, "[9]": {"conditions": "measured here: epithelial PC-3E GFP cell survival"}, "[10]": {"conditions": "measured here: mesenchymal TEM4-18 mCherry cell survival"}}, "note": "Active and inactive are the calls of the source. Unless noted, how the calls were made is not given here.", "data": [{"compound": "N[C@@H](C(=O)N[C@@H]1C(=O)N2C(C(=O)O)=C(CSC3CNNN3)CS[C@H]12)c1ccc(O)cc1", "note": "(some centres not stated) (tested in a mixture with another compound)", "values": [{"measurement": "outcome", "setting": "[1]", "value": "inactive"}, {"measurement": "mean signal", "setting": "[2]", "value": "239 (inactive)"}]}, {"compound": "C#C[C@]1(O)CC[C@H]2[C@@H]3CCC4=CC(=O)CC[C@@H]4[C@H]3CCC21CC", "note": "(some centres not stated)", "values": [{"measurement": "outcome", "setting": "[1]", "value": "inactive"}, {"measurement": "mean signal", "setting": "[2]", "value": "225 (inactive)"}]}, {"compound": "C[C@@H]1C[C@H]2[C@@H]3C[C@H](F)C4=CC(=O)C(Cl)=CC4(C)[C@@]3(F)[C@@H](O)CC2(C)[C@@]1(O)C(=O)CO", "note": "(some centres not stated)", "values": [{"measurement": "outcome", "setting": "[1]", "value": "inactive"}, {"measurement": "mean signal", "setting": "[2]", "value": "273 (inactive)"}]}, {"compound": "CC(=O)O[C@]1(C(C)=O)CC[C@H]2[C@@H]3C=C(C)C4=CC(=O)CCC4(C)[C@H]3CCC21C", "note": "(some centres not stated)", "values": [{"measurement": "outcome", "setting": "[1]", "value": "inactive"}, {"measurement": "mean signal", "setting": "[2]", "value": "261 (inactive)"}]}, {"compound": "CC12CC[C@@H]3c4ccc(OS(=O)(=O)O)cc4CC[C@H]3[C@@H]1CCC2=O", "note": "(some centres not stated)", "values": [{"measurement": "outcome", "setting": "[1]", "value": "inactive"}, {"measurement": "mean signal", "setting": "[2]", "value": "260 (inactive)"}]}, {"compound": "C=CC[C@@H]1/C=C(\\C)C[C@H](C)C[C@H](OC)[C@H]2OC(O)(C(=O)C(=O)N3CCCC[C@H]3C(=O)O[C@H](/C(C)=C/[C@@H]3CC[C@@H](O)[C@H](OC)C3)[C@H](C)[C@@H](O)CC1=O)[C@H](C)C[C@@H]2OC", "values": [{"measurement": "outcome", "setting": "[1]", "value": "inactive"}, {"measurement": "mean signal", "setting": "[2]", "value": "274 (inactive)"}]}, {"compound": "O=C1N[C@H](C(=O)O)CS1", "values": [{"measurement": "parasite load remaining", "setting": "[3]", "value": "95.8% (inactive)"}, {"measurement": "viability", "setting": "[3]", "value": 70.6, "unit": "%"}, {"measurement": "fluorescence ratio", "setting": "[4]", "value": "1.02 (inactive)"}, {"measurement": "inhibition", "setting": "[5]", "value": "-3.56% (inactive)"}, {"measurement": "inhibition", "setting": "[6]", "value": "-3.18% (inactive)"}, {"measurement": "fluorescence ratio", "setting": "[7]", "value": "0.96 (inactive)"}, {"measurement": "z-score", "setting": "[1]", "value": "-0.587 (inactive)"}, {"measurement": "mean signal", "setting": "[2]", "value": "242 (inactive)"}]}, {"compound": "NCCC[C@H](N)CC(=O)NC1CNC(=O)[C@H]([C@H]2C[C@H](O)N=C(N)N2)NC(=O)/C(=C/NC(N)=O)NC(=O)[C@H](CO)NC(=O)[C@H](CO)NC1=O", "note": "(some centres not stated)", "values": [{"measurement": "red/green cell ratio (normalised)", "setting": "[8]", "value": "0.82 (inactive)"}, {"measurement": "normalised cell number", "setting": "[8]; [9]", "value": 1.24}, {"measurement": "normalised cell number", "setting": "[8]; [10]", "value": 1.02}]}, {"compound": "CO[C@H]1C=CO[C@@]2(C)Oc3c(C)c(O)c4c(O)c(c5c(nc6cc(C)ccn65)c4c3C2=O)NC(=O)/C(C)=C\\C=C[C@H](C)[C@H](O)[C@@H](C)[C@@H](O)[C@@H](C)[C@H](OC(C)=O)[C@@H]1C", "values": [{"measurement": "outcome", "setting": "[1]", "value": "inactive"}, {"measurement": "mean signal", "setting": "[2]", "value": "289 (inactive)"}]}, {"compound": "OC[C@H]1O[C@H](OC[C@H]2O[C@@H](O)[C@H](O)[C@@H](O)[C@@H]2O)[C@H](O)[C@@H](O)[C@H]1O", "values": [{"measurement": "red/green cell ratio (normalised)", "setting": "[8]", "value": "0.93 (inactive)"}, {"measurement": "normalised cell number", "setting": "[8]; [9]", "value": 0.99}, {"measurement": "normalised cell number", "setting": "[8]; [10]", "value": 0.91}]}, {"compound": "CC[C@H](CCC(C)[C@H]1CCC2C3CCC4C[C@@H](O)CC[C@]4(C)C3CC[C@@]21C)C(C)C", "note": "(some centres not stated)", "values": [{"measurement": "red/green cell ratio (normalised)", "setting": "[8]", "value": "1.11 (inactive)"}, {"measurement": "normalised cell number", "setting": "[8]; [9]", "value": 0.91}, {"measurement": "normalised cell number", "setting": "[8]; [10]", "value": 1.01}]}, {"compound": "CC#C[C@]1(O)CC[C@H]2[C@@H]3CCC4=CC(=O)CCC4=C3[C@@H](c3ccc(N(C)C)cc3)CC21C", "note": "(some centres not stated)", "values": [{"measurement": "outcome", "setting": "[1]", "value": "inactive"}, {"measurement": "mean signal", "setting": "[2]", "value": "225 (inactive)"}]}, {"compound": "C=CC1=C(C(=O)O)N2C(=O)[C@@H](NC(=O)/C(=N/OCC(=O)O)c3csc(N)n3)[C@H]2SC1", "values": [{"measurement": "outcome", "setting": "[1]", "value": "inactive"}, {"measurement": "mean signal", "setting": "[2]", "value": "257 (inactive)"}]}, {"compound": "CC12CC[C@@H]3c4ccc(O)cc4CC[C@H]3[C@@H]1CC[C@@H]2O", "note": "(some centres not stated)", "values": [{"measurement": "outcome", "setting": "[1]", "value": "inactive"}, {"measurement": "mean signal", "setting": "[2]", "value": "233 (inactive)"}]}, {"compound": "COc1cc(OC)c2c(c1C)C(C)(O)COC2=O", "note": "(configuration not stated)", "values": [{"measurement": "red/green cell ratio (normalised)", "setting": "[8]", "value": "0.9 (inactive)"}, {"measurement": "normalised cell number", "setting": "[8]; [9]", "value": 1.14}, {"measurement": "normalised cell number", "setting": "[8]; [10]", "value": 1.02}]}, {"compound": "CCN(Cc1cccc(S(=O)(=O)O)c1)c1cccc(C(=C2C=CC(=[N+](CC)Cc3cccc(S(=O)(=O)O)c3)C=C2)c2ccc(O)cc2S(=O)(=O)[O-])c1", "values": [{"measurement": "red/green cell ratio (normalised)", "setting": "[8]", "value": "0.88 (inactive)"}, {"measurement": "normalised cell number", "setting": "[8]; [9]", "value": 1.26}, {"measurement": "normalised cell number", "setting": "[8]; [10]", "value": 1.11}]}, {"compound": "Cc1cccc(CN2CCN(C(c3ccccc3)c3ccc(Cl)c(C)c3)CC2)c1", "note": "(configuration not stated)", "values": [{"measurement": "red/green cell ratio (normalised)", "setting": "[8]", "value": "0.79 (inactive)"}, {"measurement": "normalised cell number", "setting": "[8]; [9]", "value": 1.23}, {"measurement": "normalised cell number", "setting": "[8]; [10]", "value": 0.97}]}, {"compound": "O=c1c(O)c(-c2ccccc2)oc2cc(O)cc(O)c12", "values": [{"measurement": "red/green cell ratio (normalised)", "setting": "[8]", "value": "0.9 (inactive)"}, {"measurement": "normalised cell number", "setting": "[8]; [9]", "value": 1.07}, {"measurement": "normalised cell number", "setting": "[8]; [10]", "value": 0.96}]}, {"compound": "CC(C)CC1OC23SCC(c4ccccc4)N2C(=O)C1C(C)S3", "note": "(configuration not stated)", "values": [{"measurement": "red/green cell ratio (normalised)", "setting": "[8]", "value": "0.8 (inactive)"}, {"measurement": "normalised cell number", "setting": "[8]; [9]", "value": 1.19}, {"measurement": "normalised cell number", "setting": "[8]; [10]", "value": 0.96}]}, {"compound": "NC(=O)c1cc(F)c(F)cc1NC1CC1", "values": [{"measurement": "red/green cell ratio (normalised)", "setting": "[8]", "value": "1.15 (inactive)"}, {"measurement": "normalised cell number", "setting": "[8]; [9]", "value": 1.02}, {"measurement": "normalised cell number", "setting": "[8]; [10]", "value": 1.16}]}, {"compound": "CO[C@H]1CC(O[C@@H]2/C(C)=C/C[C@@H]3C[C@@H](C[C@]4(C=C[C@H](C)[C@@H](C5CCCCC5)O4)O3)OC(=O)[C@@H]3C=C(C)[C@@H](O)C4OC/C(=C\\C=C\\[C@@H]2C)[C@]43O)O[C@@H](C)C1O[C@H]1C[C@H](OC)[C@@H](O)[C@H](C)O1", "note": "(some centres not stated)", "values": [{"measurement": "red/green cell ratio (normalised)", "setting": "[8]", "value": "1.04 (inactive)"}, {"measurement": "normalised cell number", "setting": "[8]; [9]", "value": 1.06}, {"measurement": "normalised cell number", "setting": "[8]; [10]", "value": 1.1}]}, {"compound": "CC1(C)C2CC(=O)[C@@]3(C)C4=CC(=O)O[C@@H](C(=O)O)[C@]4(C)CCC3[C@@]2(C)[C@@H](O)C[C@H]1O", "note": "(some centres not stated)", "values": [{"measurement": "red/green cell ratio (normalised)", "setting": "[8]", "value": "0.95 (inactive)"}, {"measurement": "normalised cell number", "setting": "[8]; [9]", "value": 1.05}, {"measurement": "normalised cell number", "setting": "[8]; [10]", "value": 0.99}]}, {"compound": "CC(CC(=O)N1C(=S)SC[C@@H]1c1ccccc1)N1C(=S)SC[C@@H]1c1ccccc1", "note": "(some centres not stated)", "values": [{"measurement": "red/green cell ratio (normalised)", "setting": "[8]", "value": "0.88 (inactive)"}, {"measurement": "normalised cell number", "setting": "[8]; [9]", "value": 1.18}, {"measurement": "normalised cell number", "setting": "[8]; [10]", "value": 1.04}]}, {"compound": "NC(CSCSCC(N)C(=O)O)C(=O)O", "note": "(configuration not stated)", "values": [{"measurement": "red/green cell ratio (normalised)", "setting": "[8]", "value": "1.19 (inactive)"}, {"measurement": "normalised cell number", "setting": "[8]; [9]", "value": 0.91}, {"measurement": "normalised cell number", "setting": "[8]; [10]", "value": 1.08}]}]}
